# Laboratory results published in PubChem BioAssay AID1259415 (National Center for Advancing Translational Sciences (NCATS), 2018).
# About 18,000 (4.4%) of roughly 410,000 compounds were called active. Not shown: some 7% with an inconclusive outcome. No stated cut-off is given here; in the data, active means activity change below about -60%; inconclusive means no clear call, values can overlap the other calls; inactive means above about -39%. Shown is part of a subset that was picked to be rich in actives.
# Assay: qHTS Assay for inhibitors of the human cytomegalovirus (HCMV)
# Settings: HFF cells, HCMV-luciferase reporter, 72 h; at 57.5 µM; active compounds read low
# In short: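 After 16 h attachment at 37C, HFF cells received test compound and HCMV-luciferase (1 PFU/cell); reporter luminescence read 72 h later, data normalized against buffer-only and known inhibitor Salinomycin.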
# On the % scale 0 is the no-effect control and ±100 the full control effect.
row,Structure (SMILES),"activity change, negative = inhibition"
1,CCOc1ccc(N(CC)S(=O)(=O)N2CCCC(C(=O)Nc3ccc(C(C)=O)cc3)C2)cc1 (stereo not given),11.4% (inactive)
2,O=C(C[n+]1cc(-c2ccc(Cl)c(Cl)c2)n2c1CCC2)c1cccs1,-37.8% (inactive)
3,Cc1cc(C)c(C)c(S(=O)(=O)Nc2cccnc2)c1C,-18.7% (inactive)
4,COc1cccc(C(=O)N2CCC(n3nccc3NC(=O)C3CCOC3)CC2)c1 (stereo not given),-18.9% (inactive)
5,NC(=O)c1ccc(NC(=O)COC(=O)C(Cc2ccccc2)NC(=O)c2ccccc2)cc1 (stereo not given),10.9% (inactive)
6,Cc1oc2cc3oc(=O)ccc3cc2c1C,57.6% (inactive)
7,CC(C)CC(=O)Nc1ccc(Cc2ccncc2)cc1,-32.9% (inactive)
8,COC(=O)c1ccc(NC(=O)c2cc(S(=O)(=O)N3CCC(C)CC3)cn2C)cc1,-7.89% (inactive)
9,COc1cc(-c2noc(-c3ccc(N4CCCC4)c([N+](=O)[O-])c3)n2)cc(OC)c1OC,-6.79% (inactive)
10,NS(=O)(=O)c1ccc(NC(=O)COC(=O)C2(c3ccc(F)cc3)CCCC2)cc1,-61.5% (active)
11,S=C(NCc1ccc(Cl)cc1)NC12CC3CC(CC(C3)C1)C2,-100% (active)
12,Cc1coc2cc3oc(=O)c(CCC(=O)O)c(C)c3cc12,-38.4% (inactive)
13,CC(=O)Nc1ccc(NC(=O)COc2ccc(S(=O)(=O)NC(C)c3ccccc3)cc2)cc1 (stereo not given),28.7% (inactive)
14,CCc1nnc(NC(=O)CSc2nnc(COc3ccc(C#N)cc3)n2-c2ccccc2)s1,42.5% (inactive)
15,CSc1nc2ccc(S(=O)(=O)N3CCc4ccccc43)cc2s1,-81.9% (active)
16,COc1ccc(-n2c(SCC(=O)Nc3ccc(Cl)c(C)c3)nc3n[nH]c(C)c3c2=N)cc1,0% (inactive)
17,Cc1cc(C)c(OCCN2CC(C)OC(C)C2)c(Br)c1 (stereo not given),-20% (inactive)
18,CC(=O)Nc1c(-c2ccc(C)cc2)nc2ccc(Cl)cn12,7.31% (inactive)
19,Cc1ccc(C(=O)Nc2nc(-c3ccccc3)ns2)cc1,27% (inactive)
20,COc1ccc(-n2ccn(CC(=O)Nc3ccc(C)c(C)c3)c(=O)c2=O)cc1OC,-20.8% (inactive)
21,CCOC(=O)CNC(=O)CN1C(=O)CCSc2ccccc21,55.2% (inactive)
22,ClC1(Cl)CC1CSc1ncn[nH]1 (stereo not given),62.8% (inactive)
23,O=Cc1c(N2CCN(c3cccc(Cl)c3)CC2)nc2ccccn2c1=O,-31.6% (inactive)
24,COc1cc2[nH]c(=S)n(CCN3CCCCC3C)c(=O)c2cc1OC (stereo not given),-75.7% (active)
25,COc1ccc2c(c1)Cc1sc(NC(=O)c3ccccc3Br)nc1-2,-70.4% (active)
